An excerpt weighted towards active compounds, which were near 11% of everything screened.
NPR1 antag: blocks ANP-stimulated signaling of human Npr1 receptor | 1.6% of 76,000 active | HEK293 hNpr1 GloSensor cGMP, ANP-stimulated luminescence | Potency, µM (highest dose often 46.3 µM), for inactives: top-dose activity change, negative = inhibition, most hits filed as inhibitors; calls by dose curve; further: on the % scale 0 is the no-effect control and ±100 the full control effect; nearly all actives have a fitted effect of over 60% in size
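Compound pre-incubated 30 min at room temperature on GloSensor-loaded HEK293 cells stably carrying hNpr1 and the pGS-40F cGMP biosensor. Stimulation uses hNppA at 0.1 nM final; luminescence is taken at baseline and 20 min post-agonist.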
HEK cytotox: kills HEK 293 cells. 6.6% of 94,000 active. HEK 293 viability, ATP luminescence (CellTiter-Glo), 48-72 h. AID 1345083. Potency, µM (series often up to 115 µM), without a hit: at the top dose activity change, negative = cytotoxicity, most hits filed as inhibitors; further: on the % scale 0 is the no-effect control and ±100 the full control effect; nearly all actives have a fitted effect of over 60% in size
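HEK 293 cells at 250 cells/well were exposed to compounds by pintool transfer for 48 or 72 hr at 37 degree Celsius, 5% CO2. Viability was read as ATP-coupled luminescence with CellTiter-Glo after 10 min at room temperature.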
NIH3T3 tox: NIH 3T3 cell cytotoxicity. NIH 3T3 viability, CellTiter-Glo ATP luminescence, 48-72 h. Potency, µM (titrated, usually from 96.7 µM), without a hit: at the top dose activity change, negative = cytotoxicity, actives largely listed as inhibitors. 4.3% of 94,000 active. AID 1345082; further: on the % scale 0 is the no-effect control and ±100 the full control effect; nearly all actives have a fitted effect of over 55% in size
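Mouse fibroblast NIH 3T3 cells, 400 per well, received compound via pintool and were incubated for 48 or 72 hr prior to CellTiter-Glo ATP luminescence measurement.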
FLuc inh-1: Photinus pyralis luciferase inhibition; purified P. pyralis luciferase, luminescence, biochemical; P08659; AID 1347043; Potency, µM (top dose mostly 115 µM), hits mostly inhibitors; 2.5% of 76,000 active; further: on the % scale 0 is the no-effect control and ±100 the full control effect; nearly all actives have a fitted effect of over 65% in size
Target sequence (P08659 whole entry, looked up): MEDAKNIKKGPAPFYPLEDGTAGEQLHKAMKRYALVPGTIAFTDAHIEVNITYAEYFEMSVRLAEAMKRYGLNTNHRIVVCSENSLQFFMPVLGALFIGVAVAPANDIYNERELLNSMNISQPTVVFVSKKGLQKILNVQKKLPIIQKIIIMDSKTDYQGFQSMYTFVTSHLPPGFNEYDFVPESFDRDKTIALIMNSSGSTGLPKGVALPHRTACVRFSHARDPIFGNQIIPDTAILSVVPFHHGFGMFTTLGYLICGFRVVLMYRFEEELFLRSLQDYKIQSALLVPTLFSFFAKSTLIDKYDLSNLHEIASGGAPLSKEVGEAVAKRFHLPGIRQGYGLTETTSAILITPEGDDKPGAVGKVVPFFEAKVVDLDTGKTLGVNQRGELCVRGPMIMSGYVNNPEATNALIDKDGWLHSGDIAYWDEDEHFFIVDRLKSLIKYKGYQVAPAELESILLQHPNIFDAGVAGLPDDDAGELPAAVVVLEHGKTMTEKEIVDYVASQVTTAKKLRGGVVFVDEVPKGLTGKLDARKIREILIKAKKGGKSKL
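Biochemical qHTS: compound (6-point titration) added to 10uM D-luciferin plus 10uM ATP in Tris acetate pH 7.5 buffer with Mg, Tween-20 and BSA, then purified enzyme at 10nM; light output imaged.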
FLuc SDR no ATP: binders stabilizing firefly luciferase, without ATP | shares compounds with FLuc inh-1 | Potency, µM (titrated, usually from 32.7 µM), for inactives: at the highest dose activation (signal gain), most hits filed as activators | 7.8% of 1,300 active | Purified FLuc-C-HiBiT, Nano-Glo HiBiT luminescence, no ATP; further: nearly all actives have a fitted effect of over 55% in size
FLuc SDR ATP: binders stabilizing firefly luciferase, plus ATP. shares compounds with FLuc inh-1. purified FLuc-C-HiBiT + ATP, HiBiT complementation luminescence. Potency, µM (titrated, usually from 32.7 µM), without a hit: top-dose activation (gain of signal), hits mostly activators. 8.7% of 1,300 active;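 further: signal reports ligand binding via conformational change of the enzyme rather than luciferase catalysis; % of control where 0% means no effect; nearly all actives have a fitted effect of over 55% in size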
FLuc inh-2: firefly luciferase enzyme inhibition | shares compounds with FLuc inh-1 | purified FLuc-C-HiBiT enzyme, luciferin luminescence | Potency, µM (doses to about 32.7 µM), for inactives: at the top dose activity change, negative = inhibition, usual class: inhibitors | 42% of 1,300 active; further: on the % scale 0 is the no-effect control and ±100 the full control effect; nearly all actives have a fitted effect of over 70% in size
Numbers without * were called inactive; i = inactive; ? = inconclusive; . = not tested or not shown; ! = not confirmed by another sample; [ ] = another dose, or the depositor's remark. Unless noted, the call rests on the fitted dose curve; in most records, active means well fitted curve in the direction sought with a large enough effect; inconclusive means small, poorly fitted or top-dose-only effect, or another doubt; inactive means no such curve, though single readings can be large; an effect the other way counts as inactive or inconclusive. Potency means the concentration at half of the fitted maximal effect.

SMILES	NPR1 antag	HEK cytotox	NIH3T3 tox	FLuc inh-1	FLuc SDR no ATP	FLuc SDR ATP	FLuc inh-2
COc1ccc(OCC(=O)Nc2ccc(O)c(-c3nc4ccccc4s3)c2)cc1	.	.	.	.	13%	10%	-14%
Cc1ccccc1-c1ccc2c(n1)CN(Cc1ccccc1)C(=O)CO2	-4%[70.6 µM]	?	?	i	.	.	.
O=C1NC2(CCN(C(=O)c3ccccc3)C2)N=C1c1ccncc1 (stereo not drawn)	6%[70.6 µM]	-27%[172 µM]	-12%[138 µM]	i	.	.	.
Cc1nn(-c2ccc(C(C)(C)C)cc2)c(C)c1[C@@H]1C=C[C@@H](NC(=O)COCC(=O)O)C1	-2%[70.6 µM]	3%[172 µM]	?	22µM*	28%[49.3 µM]	18%[49.3 µM]	?
Cc1cnc(NC(=O)c2ccc3c(c2)OCC(=O)N(C)C3)s1	.	.	.	.	?	?	14µM*
CN1Cc2ccc(C(=O)NCCOc3ccccc3)cc2OCC1=O	.	.	.	.	19%[49.3 µM]	?	?
CC(C)c1ccc(N2CC(C(=O)NCc3nc(C(C)C)no3)CC2=O)cc1 (stereo not drawn)	7%	-5%	-18%	i	.	.	.
COc1ccc(F)cc1-c1ccc(C(=O)O)cc1	.	i	2%[138 µM]	.	.	.	.
COc1cccc(C(=O)NCCn2ccn3nc(-c4ccc(C)cc4C)cc3c2=O)c1OC	-5%	?	?	5.6µM*	31%	19%	9.9µM*
CCC(C)NC(=O)N1CC(Oc2cccc(-c3nc(C)no3)c2)C1 (stereo not drawn)	-6%	?	-21%	i	.	.	.
O=C(O)CCn1ncc2cc(OCC3CCN(C(=O)C4CC4)CC3)ccc21	8%[70.6 µM]	i	?	?	.	.	.
COc1ccc(-c2cc(=O)c3cc(OCC(=O)OC(C)C)ccc3o2)cc1	.	.	.	.	?	?	3.9µM*
Nc1ncnc2c1ncn2[C@@H]1O[C@H](CO)[C@@H](O)[C@@H]1O	.	.	.	.	11%	11%	-9%
CCOc1ccccc1NC(=O)Nc1cccc(-c2ccc(N3CCOCC3)nn2)c1	-25%	25µM*	?	2.8µM*	28%	?	3.9µM*
COc1ccc(C(=O)NCCn2ccn3nc(-c4ccc(C)cc4C)cc3c2=O)cc1F	?	?	?	1.3µM*	32%	?	3.5µM*
O=C(c1noc2c1CCCC2)N1CCN(c2cccc(Cl)c2)C(=O)C1	5%	?	-25%	i	.	.	.
Cc1ccc(-n2ncc3c(N4CCN(C)CC4)ncnc32)cc1	.	.	.	.	23%	?	5.6µM*
COc1ccc(C(=O)N2CC(=O)N(Cc3ccco3)CC(O)C2)cc1OC (stereo not drawn)	.	-2%	?	.	.	.	.
CC(=O)NC1(C)CCN(Cc2cccc(-c3ccc4c(ccn4C)c3)c2)C1 (stereo not drawn)	?	89µM*	79µM*	14µM*	15%[49.3 µM]	?	10µM*
CC(=O)N1CCC2(CC1)C(=O)NN=C2C1CC1	5%[70.6 µM]	-10%[230 µM]	-12%[174 µM]	i	.	.	.
COc1ccc(CN2C(=O)COC[C@H]2C(=O)Nc2ccc(OC)c(OC)c2)cc1OC	-2%	-1%	-1%	i	.	.	.
CN(C)c1ccc(C(=O)N[C@H]2C[C@@H](c3nc(-c4ccc5c(c4)OCO5)no3)N(C)C2)cc1	-19%	?	?	i	.	.	.
Nc1ccc(-c2nc3ccccc3s2)cc1	.	.	.	.	?	?	1.8µM*
COc1ccccc1CCC(=O)N(C)C1CCc2nn(C)c(=O)n2CC1 (stereo not drawn)	6%	i	4%	i	.	.	.
COc1ccc(CN(C(=O)c2cc3ccccc3oc2=O)C2CCS(=O)(=O)C2)cc1OC (stereo not drawn)	.	.	.	.	20%	?	-17%
SMILES	NPR1 antag	HEK cytotox	NIH3T3 tox	FLuc inh-1	FLuc SDR no ATP	FLuc SDR ATP	FLuc inh-2
Cc1nnc(CN(C)c2ccc(-c3nc(-c4cccc(Cl)c4)no3)cn2)o1	11µM*	?	?	1.1µM*	17%	18%	5µM*
O=C1[C@@H]2C[C@@H](CN2C(=O)C2CCOCC2)Oc2ccccc2N1Cc1ccc(OC(F)(F)F)cc1	0%	?	?	i	.	.	.
Cc1ccc(NC(=O)C2CCN(C(=O)c3ncn4c3COC(c3ccccc3)C4)CC2)cc1C (stereo not drawn)	6%	5%	i	4µM*	14%	?	?
COc1ccc(Nc2nc(-c3cccc(OC)c3)no2)cc1	?	?	-64%	2.5µM*	21%	16%	7.9µM*
O=C(Nc1cnc(-c2ccccc2)nc1)C1CCCC1	10µM*	?	-22%	1µM*	?	?	2.5µM*
Cc1ccc(C(=O)Nc2ccccc2C(=O)O)cc1S(=O)(=O)N1CCCCCC1	.	.	.	.	?	?	2.8µM*
Cc1cccc(NC(=O)c2cc(-c3ccc4c(c3)OCCO4)on2)c1	.	.	.	.	5µM*	?	0.44µM*
Cc1noc(C)c1CN1CCc2nc(C(=O)Nc3ccccc3)oc2CC1	18µM*	?	?	11µM*	20%[49.3 µM]	16%[49.3 µM]	-15%[49.3 µM]
Nc1nccc(-c2c(-c3ccc(F)cc3)ncn2C2CCNCC2)n1	.	.	.	.	15%	8%	3%
COc1cccc(Nc2ncc(-c3cccnc3)c3c2OCC3)c1	-29%[70.6 µM]	100µM*	?	14µM*	21%[49.3 µM]	14%[49.3 µM]	?
Cc1cccc(N2CCN(C(=O)CSCc3ccc(F)cc3)CC2)c1C	.	.	.	.	12%	9%	-8%
O=C(O)c1cccc2c1CCN2C(=O)c1ccccc1	-28%	-26%	-7%	2.5µM*	15%	?	3.9µM*
C[C@@H]1CN(c2cnc3ccccc3n2)CC[C@@]1(O)C1CCC1	?	?	?	4µM*	22%	17%	?
CC(C)(O)CCc1ccc(C(=O)NCCSc2ccccn2)cc1	-15%	?	-36%	2.8µM*	16%	19%	?
O=C(CCC1CCN(S(=O)(=O)c2ccccc2)CC1)N1CCCC1	-3%	?	?	i	.	.	.
Cc1cc(C)n(-c2cccc(CN3CCN(C4CCNC4)CC3)c2)n1 (stereo not drawn)	4%	i	i	i	.	.	.
Cc1csc(NC(=O)c2ccc3c(c2)OCC(=O)N(C)C3)n1	.	-16%[172 µM]	?	5µM*	24%[49.3 µM]	?	?

From PubChem BioAssay
